Bioassay records as filed in PubChem BioAssay.
MenB inh: blocks the Mycobacterium tuberculosis MenB enzyme; 100,000 compounds, 0.43% hits; P9WNP5; MenB enzyme assay, absorbance read-out; inhibition, % (concentration not given with the values); AID 540299; in the data active = inhibition above about 21%, passing the limit was not always enough
PV pol inh: inhibitors of poliovirus RNA polymerase binding and polymerization | P03300 | poliovirus polymerase elongation, fluorescence polarization; hits give low values | % elongation, % (compound at 16.7 µg/mL) | 150,000 compounds, 0.66% hits; in the data active = % elongation below about 90%
Target sequence (P03300 1749-2209 limits assumed): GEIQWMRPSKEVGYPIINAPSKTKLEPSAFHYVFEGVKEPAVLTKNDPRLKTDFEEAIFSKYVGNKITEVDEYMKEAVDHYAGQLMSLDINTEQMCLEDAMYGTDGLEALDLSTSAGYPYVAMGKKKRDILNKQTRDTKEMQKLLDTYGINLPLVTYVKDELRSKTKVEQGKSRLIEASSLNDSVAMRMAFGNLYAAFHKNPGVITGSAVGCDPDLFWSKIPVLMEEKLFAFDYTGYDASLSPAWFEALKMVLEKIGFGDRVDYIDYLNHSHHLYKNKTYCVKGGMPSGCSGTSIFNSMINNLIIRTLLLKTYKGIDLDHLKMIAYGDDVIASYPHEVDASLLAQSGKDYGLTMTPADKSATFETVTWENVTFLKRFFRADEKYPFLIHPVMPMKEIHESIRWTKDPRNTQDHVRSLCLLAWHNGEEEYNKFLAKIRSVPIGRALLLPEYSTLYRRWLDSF
AID504770: E. coli YBA685 growth inhibition, screen for V. cholerae RctB inhibitors; AID 504770; 130,000 compounds, 0.27% hits; z-score (test concentration not listed); E. coli YBA685 rctB-dependent plasmid, OD600 growth, 3 h; hits give low values; in the data active = z-score below about -2, passing the limit was not always enough
MbtI inh: blocks the Mycobacterium tuberculosis siderophore enzyme MbtI; P9WFX0; purified MbtI enzyme, fluorescence intensity read-out; inhibition, % (no concentration beside the values); 100,000 compounds, 0.89% hits; AID 493033; in the data active = inhibition mostly above about 56%, no sharp cut-off; inactive = mostly below about 77%
* = called active by the depositor; · = not tested or not shown. This is a sample that favours compounds with a hit; in the whole collection about 1.5% have one here.

SMILES	MenB inh	PV pol inh	AID504770	MbtI inh
CCOc1ccc2c(c1)[nH]c(=S)n2C	-50	95	0.3	78*
Clc1ncnc2sc3c(c12)CCC3	1	97	-0.45	89*
O=C(O)c1ccc2ncsc2c1	·	88*	-0.35	77
O=C(NC(Cc1ccccc1)C(=O)OCc1ccccc1)c1cccs1 (configuration not stated)	·	104	-0.2	-5
CCOC(=O)c1c(NC(=S)Nn2cnnc2)sc2c1CCCCCC2	-41	98	-0.75	89*
CCC(Sc1ccc2nnc(-c3ccc(C)cc3)n2n1)C(=O)O (configuration not stated)	3	103	-0.15	30
COc1ccc(CSc2nnc(C)s2)cc1F	56*	102	0.95	0
O=C(O)CCN1C(=O)Cc2ccccc2C1=O	-25	22*	-0.85	6
COc1ccc2c(c1)Cc1sc(NC(=O)c3ccc(OC)c(Br)c3)nc1-2	-3	87*	0.25	-7
CCCCc1c(C(=O)O)cccc1C(=O)O	27*	102	0.85	-4
O=C1c2ccccc2C(=O)c2c1oc1c3c(ccc21)OCN(C1CCCC1)C3	5	83*	-0.4	0
CCN(CC)C(=O)Oc1cc(C(F)(F)F)nc(-c2ccc(Cl)cc2)n1	·	·	2.2	·
Cc1ccc(S(=O)(=O)N2CCOCC2)c(C)c1	2	103	-1.1	1
COc1ccccc1/C=C1/C(=O)ON=C1C	-13	103	-2.8*	9
Cc1nnc(SCc2ccc(C(=O)c3ccc(F)cc3)cc2)[nH]c1=O	·	·	0.55	·
CCOc1ccc(N2C(=O)CC3(CC(C(=O)OCc4ccccc4)=NN3)C2=O)cc1 (configuration not stated)	11	102	-0.6	5
Cc1cc(=O)[nH]c(SCC(=O)c2ccc3c(c2)NC(=O)CO3)n1	16	103	-0.35	29
C=CCn1c(=S)[nH]c2cc(C(=O)O)ccc2c1=O	0	104	-0.3	14
COc1ccccc1Nc1nn2c(=O)c3ccc(C(=O)NCCCOC(C)C)cc3nc2s1	·	110	·	·
CCN(CC)C(=O)COc1cccc2ccccc12	-18	99	-0.25	10
Cc1ccc(NC(=O)CN2C(=O)C(c3ccc(C(C)(C)C)cc3)=NC2(C)C)cc1	·	32*	·	·
CN(C)S(=O)(=O)c1cccc(-c2nnc3n2N=C(c2ccccc2)C(CC(=O)O)S3)c1 (configuration not stated)	0	75*	-0.6	99*
CC1CCC2(CC1)NC(=O)N(NC(=S)NCc1ccc3c(c1)OCO3)C2=O (configuration not stated)	-29	103	2.2	67*
CC(C)c1ccc(C=C2C(=O)NC(=O)NC2=O)cc1	-7	77*	-2.3	6
CCCNC(=O)c1nc(-c2ccc(Cl)cc2)n2c1CCCCC2	-28	105	1.8	-7
SMILES	MenB inh	PV pol inh	AID504770	MbtI inh
Cc1ccc(S(=O)(=O)Nc2cc(Sc3ncn[nH]3)c(O)cc2C)cc1	3	111	0.7	54*
CCCc1cc(=O)c2c(O)cccc2o1	·	·	-0.55	·
C1CN2CN3CCN(CN1C3)C2	-27	103	-2.4*	-10
O=C(O)C1(c2ccccc2)CCC(Nc2ccccc2)C1 (configuration not stated)	-5	69*	-1	·
O=C(Nc1nccs1)C1CCN(S(=O)(=O)c2ccccc2)CC1	-53	105	-2.3*	-7
O=C(CCc1ccccc1)NCCOc1ccccc1	·	·	1	1
CC(=O)N1Cc2ccccc2CC1C(=O)Nc1ccc(F)cc1C (configuration not stated)	-14	100	-0.85	4
COc1ccccc1N1CCN(C(=O)Nc2cn(CC(C)C)c(=O)c3ccccc23)CC1	·	104	·	·
Cn1c(CC(=O)NN)nc2ccccc21	-44	102	0.65	11
COc1ccc(C/C(N)=N/O)cc1OC	21*	101	-0.25	1
CCOc1ccc(-c2c(C)sc(=Nc3ccccc3)n2Cc2ccco2)cc1	-3	98	-0.1	-14
CCCn1nnnc1SCC(=O)c1ccccc1	31*	103	1.6	3
Brc1cccc(-c2cn3ccsc3n2)c1	10	100	1.5	5
COc1cccc(/C=N/N2C(=O)CSC2=S)c1O	-37	85*	-0.45	4
Cc1ccc(Cn2c(C)c(CNCc3ccco3)c(C(=O)O)c2C)cc1	-5	101	2.8	3
O=C1OC2C(C(=O)O)Sc3c(sc(=O)n3-c3ccccc3)C2c2cc(Br)ccc21 (configuration not stated)	39*	100	-1.9	-7
